Screens from PubChem.
HT1080NT lethal: qHTS for induction of synthetic lethality in tumor cells producing 2HG: qHTS for the HT-1080-NT fibrosarcoma cell line. Potency, µM (highest dose often 46.1 µM), hits mostly cytotoxic. actives 1.6% (n = 360,000). HT-1080-NT fibrosarcoma viability, CellTiter-Glo ATP luminescence, 48 h;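 also: NT is the 2HG producing partner of a matched IDH1 knockdown line; nearly all actives have a fitted effect of over 55% in size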
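750 cells/well, RPMI + 5% FBS; 2 h settle, compound pin-transfer, 48 h at 37 degrees C. CellTiter-Glo 10 min RT, luminescence. Normalized to DMSO and media-only wells.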
DT40 TDP1 no CPT: qHTS for Inhibitors of human tyrosyl-DNA phosphodiesterase 1 (TDP1): qHTS in cells in absence of CPT; actives 15% (n = 420,000); Potency, µM (titrated, usually from 46.2 µM), actives largely listed as inhibitors; DT40 Tdp1-/- hTDP1 cells, no CPT, ATP luminescence, 48 h; also: nearly all actives have a fitted effect of over 55% in size
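DT40 Tdp1-/-;hTDP1 cells, no CPT (DMSO vehicle only), 400 cells/well; compounds pin-transferred; ≥48 hr, 37 °C; CellTiter-Glo 30 min RT dark, luminescence read.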
HT1080 IDH1KD tx: qHTS for induction of synthetic lethality in tumor cells producing 2HG: qHTS for the HT-1080-IDH1KD cell line; HT-1080 IDH1 knockdown viability, ATP luminescence, 48 h; Potency, µM (top dose mostly 46.1 µM), usual class: cytotoxic; actives 2% (n = 360,000)
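Assay cells: HT-1080 with IDH1 knockdown, 750 per well, RPMI/5% FBS. Exposure: 48 h at 37 °C following 2 h pre-incubation. Read: CellTiter-Glo luminescence; fitted concentration-response, curve class assigned.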
IL1B secr inh: qHTS for Inhibitors of Inflammasome Signaling: IL-1-beta AlphaLISA Primary Screen | actives 4.7% (n = 360,000) | activity change, % at 57.5 µM | AID 743279, 2014 | THP-1 LPS/ATP IL-1B secretion, AlphaLISA, 16 h; stronger effect = lower value; in the data active = activity change below about -50%; inconclusive = mostly about -30% to -49%
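Secreted IL-1B measured by AlphaLISA bead assay after 16 h compound exposure of THP-1 cells; compounds (final up to 57.5 uM) added 1 h before LPS (250 ng/mL) and ATP (1.25 mM) stimulation; lower signal means less secretion.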
TDP1 cell CPT: qHTS for Inhibitors of human tyrosyl-DNA phosphodiesterase 1 (TDP1): qHTS in cells in presence of CPT; actives 12% (n = 420,000); Potency, µM (doses to about 46.2 µM), most hits filed as inhibitors; AID 686979, 2013; chicken DT40 Tdp1-/-;hTDP1 cells + 20 nM CPT, ATP luminescence, 48 h; also: nearly all actives have a fitted effect of over 55% in size
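Chicken DT40 Tdp1-/- cells stably complemented with human TDP1 were seeded at 400 cells/well in medium containing 20 nM camptothecin, exposed to pin-transferred compounds, and grown at 37 °C for at least 48 hr. Viability was read as ATP luminescence.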
Numbers stand for hits; 0 = inactive; ? = inconclusive; - = not tested or not shown; [ ] = another dose, or the depositor's remark. Only some compounds are listed: those with a hit (about 19% of all), similar ones and a draw of the others. Unless noted, calls follow the shape of the dose curve; as a rule, active = well fitted curve in the direction sought with a large enough effect; inconclusive = small, poorly fitted or top-dose-only effect, or another doubt; inactive = no such curve, though single readings can be large; an effect the other way counts as inactive or inconclusive.

SMILES	HT1080NT lethal	DT40 TDP1 no CPT	HT1080 IDH1KD tx	IL1B secr inh	TDP1 cell CPT
Cn1c(/C(C#N)=C(\O)c2ccc([N+](=O)[O-])cc2)nc2ccccc21	0	18µM	0	0	?
CCCCCCC(=O)Nc1nc(C)c(-c2csc(Nc3ccc(Cl)cc3)n2)s1	20.6µM	4.61µM	?	0	2.31µM
CCc1c(C)nc2ncnn2c1Nc1ccc(C)cc1	0	?	0	0	?
COC(=O)C1=CN(c2cccc(OCc3ccccc3)c2)C(N)=C(C#N)C1c1cccc(OC)c1OC (stereo unspecified)	0	15µM	0	0	15µM
CC(C)(C)c1csc(NC(=O)Cc2ccc(S(=O)(=O)N3CCOCC3)s2)n1	0	15µM	?	?	?
COc1ccccc1NC(=O)CN1CCC(c2nc3ccc(C)cc3[nH]2)CC1	0	0	0	0	0
CCOc1ccc(CCNC(=O)c2cnc3sc(N4CCOCC4)nn3c2=O)cc1	-	0	-	-	?
CCN(c1ccccc1)S(=O)(=O)c1ccc(NC(=O)c2cc(=O)c3ccc(C)c(C)c3o2)cc1	-	12µM	-	-	10µM
Cc1ccc(S(=O)(=O)c2c(C)cc(C)nc2N2CCCC2)cc1	0	?	0	0	?
CC(Oc1ccc(Cl)cc1Cl)C(=O)NNC(=O)c1cccnc1 (stereo unspecified)	0	0	0	0	0
CCCSc1ncc(Cl)c(C(=O)N2CCN(c3cccc(Cl)c3)CC2)n1	-	?	-	-	1.8µM
N#CC1=C2SCN(c3ccccc3)CN2C(=O)CC1c1cccs1 (stereo unspecified)	0	0	0	?	0
Cc1ccccc1CNC(=O)C1CCN(c2nnc(N3CCCC3=O)s2)CC1	0	0	0	0	0
COc1cc(CC(=O)OCC(=O)c2ccc3c(c2)OCCO3)cc(OC)c1OC	1.6µM	1.3µM	1.5µM	0	1.3µM
COc1ccc(NC(=O)N2CCC3(CC2)CCN(C(=O)c2cc(C(F)(F)F)cc(C(F)(F)F)c2)CC3)cc1	-	0	-	-	0
COCCCNC(=O)C[C@H]1C[C@H](C(=O)N2CCOCC2)[C@@]2(CCC3CCCC3)c3[nH]c4cc(-c5ccco5)ccc4c3CCN2C1=O	0	?	0	?	?
O=C(CCn1ccc2cc(S(=O)(=O)N3CCCC3)ccc21)NCCc1ccccc1	0	?	0	0	?
COc1ccc(C(CC(=O)N2CCCC(C)C2)c2c(OC)cc(OC)c3ccc(=O)oc23)cc1 (stereo unspecified)	0	18µM	0	0	?
COc1ccc(/C=C\C(=O)CC(O)(c2ccccc2)C(F)(F)F)cc1 (stereo unspecified)	?	15µM	11µM	-74	16µM
COc1cccc(-c2ccc(-c3noc(-c4ccccc4Br)n3)c(OC)n2)c1	-	0	-	-	?
COc1ccccc1N(Cc1ccccc1)S(=O)(=O)c1cccc(C(=O)NC2CC(C)(C)NC(C)(C)C2)c1	0	18µM	0	?	18µM
COc1ccccc1N1CCN(C(=O)c2n[nH]c3ccccc23)CC1	0	0	0	0	0
COc1ccccc1CNC(=O)c1cnc2sc(N3CCCCCC3)nn2c1=O	-	21µM	-	-	16µM
N#Cc1ccc(Cl)cc1NC(=O)CSc1cccc[n+]1[O-]	0	23.1µM	0	0	?
Cc1ccc(-c2cn(-c3ccccc3)c3[n+]2CCCS3)cc1	?	0.37µM	?	-63	0.65µM
CCN(/N=C/C=C/c1ccccc1)c1cc(=O)n(C)c(=O)[nH]1	0	0	0	0	1.46µM
